Laboratory results from PMC4336329 (PLoS ONE, 2015).
Among all 310,000 compounds or so, about 14,000 (4.5%) showed an effect of 50% or more. Effects have a minus sign here. Shown is part of a subset that was picked to be rich in strong results.

These compounds were tested against human ether-à-go-go-related gene (hERG) potassium channel (human, UniProt Q12809) (assay: primary screen, population patch clamp on CHO cells stably expressing hERG; higher = less effect of the substance).
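Note: peak tail current of the secondary pulse compared with the same well before compound.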

Chain of human ether-à-go-go-related gene (hERG) potassium channel (Q12809 whole entry, looked up): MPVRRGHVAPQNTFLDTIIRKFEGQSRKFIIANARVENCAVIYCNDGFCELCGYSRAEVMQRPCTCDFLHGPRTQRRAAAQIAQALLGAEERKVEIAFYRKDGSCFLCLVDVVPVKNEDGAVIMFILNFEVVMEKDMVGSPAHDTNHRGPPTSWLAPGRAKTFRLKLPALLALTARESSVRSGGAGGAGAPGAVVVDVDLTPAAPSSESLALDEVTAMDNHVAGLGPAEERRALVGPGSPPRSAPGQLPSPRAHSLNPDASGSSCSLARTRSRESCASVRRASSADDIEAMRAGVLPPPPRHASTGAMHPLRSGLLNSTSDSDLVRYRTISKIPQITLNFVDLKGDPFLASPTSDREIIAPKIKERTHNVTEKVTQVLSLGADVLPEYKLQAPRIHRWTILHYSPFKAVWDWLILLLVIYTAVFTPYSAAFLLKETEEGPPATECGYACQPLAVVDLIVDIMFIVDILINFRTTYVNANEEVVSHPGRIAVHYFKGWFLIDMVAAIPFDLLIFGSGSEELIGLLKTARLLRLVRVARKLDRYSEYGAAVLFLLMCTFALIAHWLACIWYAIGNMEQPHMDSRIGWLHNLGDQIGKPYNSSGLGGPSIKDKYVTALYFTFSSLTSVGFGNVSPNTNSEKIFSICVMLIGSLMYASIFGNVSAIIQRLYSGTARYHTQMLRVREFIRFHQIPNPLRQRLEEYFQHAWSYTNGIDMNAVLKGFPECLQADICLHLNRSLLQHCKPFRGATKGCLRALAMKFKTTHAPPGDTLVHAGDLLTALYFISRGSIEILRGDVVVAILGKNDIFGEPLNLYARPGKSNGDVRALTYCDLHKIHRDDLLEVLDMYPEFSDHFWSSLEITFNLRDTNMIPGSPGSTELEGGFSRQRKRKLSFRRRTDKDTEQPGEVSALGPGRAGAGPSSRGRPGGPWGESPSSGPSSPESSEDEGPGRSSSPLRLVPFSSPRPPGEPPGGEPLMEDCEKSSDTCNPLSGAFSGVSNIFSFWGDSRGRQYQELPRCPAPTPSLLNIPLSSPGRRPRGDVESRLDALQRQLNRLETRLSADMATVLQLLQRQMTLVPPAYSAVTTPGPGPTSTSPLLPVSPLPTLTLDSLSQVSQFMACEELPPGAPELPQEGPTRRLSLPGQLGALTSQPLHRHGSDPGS

| Structure (SMILES) | hERG current change (%, negative = inhibition) at 10uM [%] |
| --- | --- |
| CC(C)CCn1c(NCCN(C)C)nc2c1c(=O)[nH]c(=O)n2C | -23.2 |
| Cc1oc(-c2ccc(Cl)cc2)nc1CN1CCCC(C(=O)N2CCN(C(=O)c3ccco3)CC2)C1 (stereo not drawn) | -89.5 |
| Cc1ccccc1-c1nc(CN2CCN(C(=O)c3ccco3)CC2)c(C)o1 | -5.18 |
| COc1ccc(Cl)cc1S(=O)(=O)N1CCCC(C(=O)N2CCCC2)C1 (stereo not drawn) | -5.2 |
| CCOCCCNC(=O)C(NC(=O)c1ccccn1)c1ccc(C)cc1 (stereo not drawn) | -0.00042 |
| Cc1c(C(=O)N2CCN(c3ccc([N+](=O)[O-])cc3)CC2)oc2ccccc12 | -72.8 |
| O=C(CSc1cccc[n+]1[O-])Nc1cccc(S(=O)(=O)NC2=NCCCCC2)c1 | 54.8 |
| CCOC(=O)N1CCN(C(=O)C2CCC(=O)N(Cc3cccc(C(F)(F)F)c3)C2)CC1 (stereo not drawn) | -11.1 |
| O=C(CCc1ccncc1)N1CCCC(Nc2ccc(F)c(F)c2)C1 (stereo not drawn) | -56 |
| COc1ccc(-n2nnc3c(SCC(=O)N4CCCc5ccccc54)ncnc32)cc1 | 13.6 |
| CC(=O)NCCC(=O)N1CCc2c([nH]c3ccccc23)C1c1cccc(C)c1 (stereo not drawn) | -14.3 |
| COc1cc(C)ccc1OCCCCOc1ccccc1C(C)=O | 3.3 |
| CCC(C(=O)NCc1ccco1)n1nc(C)c2c(C)n(-c3ccc(C)cc3)nc2c1=O (stereo not drawn) | -58.9 |
| OCCN(Cc1ccccc1)Cc1ccc(F)c(F)c1 | -14.9 |
| Fc1ccccc1Nc1nc2ccccc2n2nnnc12 | 7.8 |
| C/C(=N\N1CCN(Cc2ccc(Cl)cc2)CC1)c1ccc([N+](=O)[O-])cc1 | -72.6 |
| CC1(C)NC(=O)N(CC(=O)NNC(=O)c2ccccc2F)C1=O | 3.42 |
| N#CCCn1cc(C(=O)Nc2ccccc2Cl)c(-c2ccc(F)cc2)n1 | 14 |
| Cc1ccc(C(=O)N(C)Cc2ccccc2)cc1S(=O)(=O)N1CCOCC1 | -12.8 |
| COc1ccccc1N1CCN(Cc2ccc(OC)c3ccccc23)CC1 | -5.46 |
| COc1ccc(C(=O)N/C(=C/c2cccs2)C(=O)NC(C)(C)C)cc1OC | 5.42 |
| CC(=O)Oc1ccc(/C(C)=N/N2CCN(Cc3ccc(C)cc3)CC2)cc1 | -73.2 |
| O=C(NCc1ccco1)c1cc(-c2ccccc2)nc2ccccc12 | -16.5 |
| Cc1c(NC2=CC(=O)CCC2)c(=O)n(-c2ccccc2)n1C | 8.37 |

| Structure (SMILES) | hERG current change (%, negative = inhibition) at 10uM [%] |
| --- | --- |
| CC(C)c1ccc(C(O)c2cnc(C(C)C)n2C)cc1 (stereo not drawn) | -27.5 |
| N=c1c(S(=O)(=O)c2ccccc2)cc2c(=O)n3ccccc3nc2n1Cc1cccnc1 | -59.2 |
| Cc1ccc(NC(=S)N/N=C2\CC(C)(C)Oc3ccc(O)cc32)cc1 | 12 |
| N#C/C(=C\c1cccnc1)C(=O)Nc1ccccc1 | 4.04 |
| COCCCC1CCN(Cc2cn[nH]c2-c2cc(OC)c(OC)c(OC)c2)CC1 | -61.8 |
| COc1cccc(/C=C/C(=O)Nc2ccccc2N2CCOCC2)c1 | -15.4 |
| CNC(C)C#Cc1ccc2c(=O)c3c(OC)cccc3oc2c1 (stereo not drawn) | 0.579 |
| Brc1ccc2c(c1)C(OC1CN3CCC1CC3)c1ccccc1CS2.O=C(O)/C=C\C(=O)O (stereo not drawn) | -71.4 |
| O=C(NCc1ccc2c(c1)OCO2)c1cc(-c2ccccn2)nc2ccccc12 | 4.41 |
| NC(=O)c1ccc[n+](CC(=O)c2ccc(NC(=O)c3ccccc3)cc2)c1.[Br-] | 27.1 |
| CCOC(=O)C1=C(C)NC(=O)C(C(N)=O)C1c1ccccc1 (stereo not drawn) | 5.2 |
| CCc1c(C)c2cc(Cl)c(O)c(CN(CC)CC)c2oc1=O | 0.288 |
| CC12CCC(=O)N1C(C(=O)Nc1cccc3ccccc13)CS2 (stereo not drawn) | 4.6 |
| O=C(CSc1nc2c(sc3ccccc32)c(=O)n1CCCN1CCOCC1)NCC1CCCO1 (stereo not drawn) | -14.3 |
| O=C1c2ccccc2N2C(=O)c3ccccc3[C@H]2N1c1ccccc1 | -22.4 |
| COc1ccccc1-c1c(C)nn2c(N3CCOCC3)cc(C)nc12 | 2.71 |
| CN(C)CCNc1ccc(-c2nn(C)c(=O)c3ccccc23)cc1[N+](=O)[O-] | -1.47 |
| COCCn1c(-c2ccc(F)cc2)nc2oc3cc(OC)ccc3c(=O)c2c1=O | -19.6 |
| CC(=O)c1ccc(N2CCN(C(=O)C3CCN(S(=O)(=O)c4ccc(F)cc4)CC3)CC2)cc1 | -52.6 |
| COc1cc(C)nc(N2CCCC(C(=O)Nc3cc(Cl)ccc3OC)C2)n1 (stereo not drawn) | 9.96 |
| Cc1ccccc1-c1nnc(CN2CCC(C)CC2)o1.Cl | -6.6 |
| Cc1ccc(-c2csc3ncnc(N4CCN(C(=O)c5ccco5)CC4)c23)cc1 | -89.9 |
| CC(C)c1ccc(OCC(O)CN2CCN(c3ccccn3)CC2)cc1.Cl (stereo not drawn) | -63.7 |
| CC(C)OC(=O)CCCNc1ccc([N+](=O)[O-])cc1[N+](=O)[O-] | -41.4 |
